Test [1] is described as follows: High-throughput drug toxicity screening in the BPDCN cell line Gen2.2 (AID 1224824; call rule not given here;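 further: cells exposed to compounds for 48 h before reading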). The conditions noted are these: Gen2.2 BPDCN cells; at 45.8 µM (top of the series) unless noted. Summed up:
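CellTiter-Glo luminescence read after 48 h compound exposure at 37 C defines viability; percent activity set with DMSO as 100% and bortezomib (9.2 uM final) as 0%. 500 exponentially growing cells per well, RPMI plus 10% FBS.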

Test [2] is described as follows: qHTS assay for measurement of the activity of small molecule inhibitors on Zika virus induced Caspase-3 activity in human iPSC derived neural progenitor cells (hNPCs) (AID 1224857). Further: nearly all actives have a fitted effect of over 65% in size. Further: potency means the concentration at half of the fitted maximal effect. Summed up:
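Percent inhibition of virus-induced caspase-3/7 luminescence (Caspase-Glo), scaled between uninfected cells and Zika-infected cells. hNPCs received compound 1 hr before ZIKV at 2 FFU/cell, with 6 hours infection at 37 C.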
(qHTS replaces the single test concentration by a dilution series.)

Test [3] is described as follows: qHTS assay for measurement of the activity of small molecule inhibitors on Zika virus induced Caspase-3 activity in human astrocytoma cells (AID 1224859).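 Further: plate controls were ZIKV-infected untreated cells for no effect and uninfected cells for full effect.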 Summed up:
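Luminescent caspase-3/7 read-out (30 min reagent, room temperature) in human SNB-19 cells infected 6 h with ZIKV (2 FFU/cell) after 1 h compound pre-incubation; Data were normalised to uninfected and infected wells.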

A short description of test [4]: qHTS Screen of the MIPE 4.0 Collection Against Ewings Sarcoma (RDES) (AID 1259252). Further: nearly all actives have a fitted effect of over 35% in size. Further: potency means the concentration at half of the fitted maximal effect. Summed up: (§1)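 Here, cells in 5% FBS RPMI were exposed for two days (48 h) to compound dilutions added four hours after plating. ATP-based CellTiter-Glo luminescence measured viability, normalized to vehicle and no-cell blanks.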
A short description of test [5]: qHTS Screen of the MIPE 4.0 Collection Against Ewings Sarcoma (TC71) (AID 1259253). Further: nearly all actives have a fitted effect of over 40% in size. Further: potency means the concentration at half of the fitted maximal effect. Summed up: as §1
The nature of test [6]: qHTS Screen of the MIPE 4.0 Collection Against Ewings Sarcoma (EW8) (AID 1259255). Further: nearly all actives have a fitted effect of over 35% in size. Further: potency means the concentration at half of the fitted maximal effect.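 On viability: 100% = DMSO-treated cells and 0% = medium-only wells without cells.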 Summed up:
as §1

Test [7] in a line: qHTS Screen of the MIPE 4.0 Collection Against Ewings Sarcoma (TC32) (AID 1259256). Further: nearly all actives have a fitted effect of over 45% in size. Further: potency means the concentration at half of the fitted maximal effect. Summed up:
as §1

The nature of test [8]: P-glycoprotein substrates identified in KB-8-5-11 adenocarcinoma cell line, qHTS therapeutic library screen (AID 1346987). Further: nearly all actives have a fitted effect of over 65% in size. Further: potency means the concentration at half of the fitted maximal effect. Summed up: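 Luminescence from CellTiter-Glo, read 5 min after addition, quantified survival of KB-8-5-11 (P-gp-overexpressing) cells exposed to compounds for 72 h. AC50 was derived from concentration-response curves.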
Test [9] is described as follows: P-glycoprotein substrates identified in KB-3-1 adenocarcinoma cell line, qHTS therapeutic library screen (AID 1346986). Further: nearly all actives have a fitted effect of over 60% in size.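 Further: potency means the concentration at half of the fitted maximal effect; potency is for cytotoxicity meaning loss of cell viability.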 Summed up: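 72 h cell-killing screen, 500 cells/well, CellTiter-Glo luminescence. Paired lines KB-3-1/KB-8-5-11; P-gp dependence checked by tariquidar co-treatment and HEK-293 MDR-19 versus empty-vector cells.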

SMILES strings stand for the structures. “And” between values parts separate entries of the source, which are not always exact repeats. Equal values may be shown once. Results filed as inconclusive are left out. The source made the active and inactive calls. Unless noted, the call rests on the fitted dose curve; in most records, active means well fitted curve in the direction sought with a large enough effect; inconclusive means small, poorly fitted or top-dose-only effect, or another doubt; inactive means no such curve, though single readings can be large; an effect the other way counts as inactive or inconclusive.

Results on 18 compounds are retold here after PubChem BioAssay (NCATS).

As for `C[C@]12CC[C@@H]3c4ccc(O)cc4CC[C@H]3[C@H]1CC[C@H]2O`, the cell viability, % of control (lower = more cytotoxic) in test [1] stood at 50.6%. The Potency result in test [2] and in test [3] was “inactive” in each case. Moreover, the Potency in test [4] is 8.33 µM (active); in test [5], 16.6 µM (active); in [6], 18.7 µM (active); in [7] it was 16.6 µM (active); in test [8], 7.43 µM (active).

With `CC(=O)N[C@H]1[C@@H]([C@H](O)[C@H](O)CO)OC(C(=O)O)=C[C@@H]1N=C(N)N`, in test [1], the cell viability, % of control (lower = more cytotoxic) was found to be 114%. For the same compound, the Potency result in test [2], in [3], in [4], in test [5], in test [6] and in test [7] was “inactive” in each case. The Potency result in test [9] and in test [8] was “inactive” each time.

As for `O=C(O)[C@H](CC(=O)N1C[C@@H]2CCCC[C@H]2C1)Cc1ccccc1`, in test [1], the cell viability, % of control (lower = more cytotoxic) was 133%. For the same compound, the Potency in [2] is 23.5 µM (active). For the same compound, the Potency entry in test [3], in test [4], in test [5], in [6], in test [7] and in test [8] was “inactive” in each case.

For `CC(C)OC(=O)[C@H](C)N[P@](=O)(OC[C@H]1O[C@@H](n2ccc(=O)[nH]c2=O)[C@](C)(F)[C@H]1O)Oc1ccccc1`, the cell viability, % of control (lower = more cytotoxic) in [1] stood at 128%. Besides, the Potency result in [2], in test [3], in [4], in test [5], in test [6] and in test [7] was “inactive” each time. In addition, the Potency entry in [8] is “inactive”.

`Cc1cnc(Nc2ccc(CN3CCOCC3)cc2)nc1Nc1cccc(S(=O)(=O)NC(C)(C)C)c1`: in [1], the cell viability, % of control (lower = more cytotoxic) is 1.99%. For the same compound, the Potency result in [2] and in test [3] was “inactive” each time. The Potency is 3.32 µM (active) in [4]; 3.32 µM (active) in [5]; 2.64 µM (active) in [6]; 3.32 µM (active) and 1.84 µM (active) in test [8].

`OC[C@H]1OC(O)C[C@@H](O)[C@H]1O` (some centres undefined): the cell viability, % of control (lower = more cytotoxic) in [1] came to 118%. Moreover, the Potency result in test [2], in test [3], in test [4], in [5], in test [6] and in test [7] was “inactive” throughout. Besides, the Potency entry in [8] was “inactive”.

Consider `N#CC(=Cc1ccc(O)c(O)c1)C(=O)NCc1ccccc1`, for which the cell viability, % of control (lower = more cytotoxic) in test [1] worked out at 70.4%. In addition, the Potency result in test [2], in test [3], in [9] and in [8] was “inactive” each time. Moreover, the Potency was 23.5 µM (active) in [4], 23.5 µM (active) in test [5], 18.7 µM (active) in [6] and 20.9 µM (active) in [7].

As for `Cc1cn([C@@H]2O[C@H](CO)[C@@H](O)[C@H]2F)c(=O)[nH]c1=O`, the cell viability, % of control (lower = more cytotoxic) in [1] was 189%. For the same compound, the Potency entry in test [2], in [3], in test [4], in [6], in test [7] and in [9] was “inactive” in each case. The Potency result in test [8] is “inactive”.

As to `COc1cc(C)c(Sc2cnc(NC(=O)c3ccc(CNC(C)C(C)(C)C)cc3)s2)cc1C(=O)N1CCN(C(C)=O)CC1` (centres undefined), the cell viability, % of control (lower = more cytotoxic) in test [1] came to 4.37%. Moreover, the Potency result in test [2], in [9] and in [8] was “inactive” throughout. Further, the Potency in test [4] was 16.6 µM (active); in [5], 14.8 µM (active); in test [6] it was 1.48 µM (active); in [7] it was 2.96 µM (active).

On to `Nc1ccn(C[C@@H](CO)OCP(=O)(O)O)c(=O)n1`, for which, in [1], the cell viability, % of control (lower = more cytotoxic) was 138% [at 23.2 µM]. Further, the Potency result in test [2], in test [3], in [4], in [5] and in test [6] was “inactive” throughout.

For `Oc1cc2c(cc1O)C1c3ccc(O)c(O)c3OCC1(O)C2` (centres undefined), in test [1], the cell viability, % of control (lower = more cytotoxic) came out at 167%. Further, the Potency entry in test [2], in test [3], in test [4], in test [5], in [6] and in test [8] was “inactive” in each case.

Regarding `CC(C)(O)Cn1c(NC(=O)c2ccc(-c3cn[nH]c3)s2)nc2cc(CN3CCOCC3)ccc21`, the cell viability, % of control (lower = more cytotoxic) in test [1] stood at 7.04%. Moreover, the Potency entry in [2] is “inactive”. The Potency was 1.66 µM (active) in test [4]; 1.66 µM (active) in [5]; 2.96 µM (active) in test [6]; 3.32 µM (active) in test [7]; 3.72 µM (active) in test [8].

Regarding `CON=C(C(=O)N[C@@H]1C(=O)N2C(C(=O)O)=C(Cn3ccc(=N)n3CCO)CS[C@H]12)c1csc(N)n1`, the cell viability, % of control (lower = more cytotoxic) in [1] amounted to 137%. Also, the Potency result in test [2], in test [3], in test [4], in test [6], in test [7] and in [9] was “inactive” each time. For the same compound, the Potency result in test [8] is “inactive”.

Regarding `Cc1nc(NC(=O)N2CCC[C@@H]2C(N)=O)sc1-c1ccnc(C(C)(C)C(F)(F)F)c1`, the cell viability, % of control (lower = more cytotoxic) in test [1] was 21%. The Potency result in [2] and in test [3] was “inactive” in each case. Also, the Potency in [4] is 1.48 µM (active); in [5] it was 11.8 µM (active); in test [6], 23.5 µM (active); in [7], 6.62 µM (active); in test [8], 6.62 µM (active).

For the compound `COc1ccc(C[C@@H](C)[C@@H](C)Cc2ccc(OC)c(OC)c2)cc1OC`, the cell viability, % of control (lower = more cytotoxic) in test [1] worked out at 6.99%. In addition, the Potency result in test [2], in test [3] and in [7] was “inactive” in each case. For the same compound, the Potency in [4] was 0.743 µM (active); in test [6], 1.18 µM (active); in [8] it was 7.43 µM (active).

With `CN(C)CC(=O)N1CCC(c2ccc(NC(=O)c3ncc(C#N)[nH]3)c(C3=CCCCC3)c2)CC1`, the cell viability, % of control (lower = more cytotoxic) in test [1] is 168%. Also, the Potency result in [2], in test [3] and in [8] was “inactive” in each case. For the same compound, the Potency in [4] was 13.2 µM (active); in test [5] it was 16.6 µM (active); in [6], 18.7 µM (active); in test [7], 20.9 µM (active).

Take `COc1cc([C@@H]2c3cc4c(cc3[C@@H](O[C@@H]3O[C@@H]5CO[C@@H](c6cccs6)O[C@@H]5[C@H](O)[C@@H]3O)[C@H]3COC(=O)[C@H]23)OCO4)cc(OC)c1O`: the cell viability, % of control (lower = more cytotoxic) in test [1] turned out to be 27.7%. Besides, the Potency result in test [2], in test [3] and in [7] was “inactive” throughout. For the same compound, the Potency in [4] was 0.264 µM (active); in [6] it was 0.0296 µM (active).

`COc1ccc(Nc2cc(-c3cnc(N)nc3)nc(N3CCOCC3)n2)cn1`: in test [1], the cell viability, % of control (lower = more cytotoxic) came out at 28.9%. For the same compound, the Potency result in test [2] and in test [3] was “inactive” in each case. Moreover, the Potency in test [4] is 5.9 µM (active); in [5], 14.8 µM (active); in test [6], 11.8 µM (active); in test [7], 5.26 µM (active); in test [9] it was 1.46 µM (active); in [8], 1.48 µM (active).
